Source: a collection of fitness landscapes (doi:10.1016/j.celrep.2020.107928)
Whole data set: some 81,000 sequences, median “one-hybrid fitness for binding parS DNA” near -0.17, cut for the highest 2% near 0.51. The sample as a whole holds a higher share of the highest values than the screen did.

B1: Caulobacter ParB omega fusion; a variant is named by its letters at X, in order, B8GW30 (parent)
chain: MESVVVGEPGMSEGRRGLGRGLSALLGEVDAAPAQAPGEQLGGSREAPIEILQRNPDQPRRTFREEDLEDLSNSIREKGVLQPILVRPSPDTAGEYQIVAGERAWRAAQRAGLKTVPIMVRELDDLAVLEIGIIENVQRADLNVLEEALSYKVLMEKFERTQENIAQTIGKSXSHVANXMRLLXLPDEVQSYLVSGELTAXHARAIAAAADPVALAKQIIEGGLSVRETEALARKAPNLSAGKSKGGRPPRVKDTDTQALESDLSSVLGLDVSIDHRGSTGTLTITYATLEQLDDLCNRLTRGI

Variants of: B1
Assay: one-hybrid fitness for binding parS DNA (scaled: cognate 1, non-cognate 0); higher = stronger binding
Conditions: with parS DNA site
How it was run: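 The reporter was HIS3, with the binding site 19 bp from the promoter, in E. coli USO used for bacterial one-hybrid selection of Caulobacter ParB libraries with four specificity codons randomised. Growth was on M9 lacking histidine, with 0.1 mM IPTG and 5 mM 3-AT, for 48 hours at 37°C. Illumina sequencing covered plasmids before and after selection; three replicate libraries were pooled and variants with under 10 reads dropped. A fitness score is the log change in variant-to-wild-type read ratio, rescaled to the cognate and non-cognate references.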

Row | Variant | one-hybrid fitness for binding parS DNA
1 | MVDG | ≤ 0.2
2 | KIKY | ≤ 0.2
3 | NDWV | ≤ 0.2
4 | VADQ | ≤ 0.2
5 | INHN | ≤ 0.2
6 | RPKW | ≤ 0.2
7 | RTKW | 0.668
8 | RTYW | 0.262
9 | RTRW | 0.542
10 | RTDW | ≤ 0.2
11 | RTVW | 0.218
12 | NNGS | ≤ 0.2
13 | PVIL | ≤ 0.2
14 | PSIS | ≤ 0.2
15 | TSQY | ≤ 0.2
16 | PQCN | ≤ 0.2
17 | RTNF | 0.403
18 | RTNG | 0.968
19 | RTNH | ≤ 0.2
20 | RTDG | 0.935
21 | RTDD | ≤ 0.2
22 | RTDP | ≤ 0.2
23 | MGVN | ≤ 0.2
24 | DGDV | ≤ 0.2

Row | Variant | one-hybrid fitness for binding parS DNA
25 | WCVR | ≤ 0.2
26 | CTRY | ≤ 0.2
27 | YMTL | ≤ 0.2
28 | CALA | ≤ 0.2
29 | RNWM | ≤ 0.2
30 | RNGH | ≤ 0.2
31 | RNLY | 0.303
32 | RNSD | ≤ 0.2
33 | RNSG | 0.921
34 | RNWQ | ≤ 0.2
35 | RNSH | ≤ 0.2
36 | RNGN | 0.242
37 | RNGG | 0.841
38 | RNWG | 0.651
39 | RNLG | 0.831
40 | RNLQ | ≤ 0.2
41 | DCGR | ≤ 0.2
42 | MWMK | ≤ 0.2
43 | TMVR | ≤ 0.2
44 | TWPL | ≤ 0.2
45 | YNCT | ≤ 0.2
46 | YGAI | ≤ 0.2
47 | AARF | ≤ 0.2
48 | ITIY | ≤ 0.2

Row | Variant | one-hybrid fitness for binding parS DNA
49 | RNCF | ≤ 0.2
50 | RNYP | ≤ 0.2
51 | RNHG | 0.866
52 | RNCH | ≤ 0.2
53 | RNCG | 0.771
54 | RNHK | ≤ 0.2
55 | RNYR | ≤ 0.2
56 | RNQQ | ≤ 0.2
57 | RNQG | 0.882
58 | RNYG | 0.789
59 | RNHM | ≤ 0.2
60 | RNQF | ≤ 0.2
61 | GTAW | ≤ 0.2
62 | LGVR | ≤ 0.2
63 | PMST | ≤ 0.2
64 | LAKV | ≤ 0.2
65 | PYNM | ≤ 0.2
66 | TKAL | ≤ 0.2
67 | PHQS | ≤ 0.2
68 | QTGN | ≤ 0.2
69 | NQIG | ≤ 0.2
70 | LHGR | ≤ 0.2
71 | WVYT | ≤ 0.2
72 | VPRP | ≤ 0.2

Row | Variant | one-hybrid fitness for binding parS DNA
73 | RNRY | 0.503
74 | RNRG | 0.94
75 | RNRK | ≤ 0.2
76 | FALT | ≤ 0.2
77 | KIQT | ≤ 0.2
78 | TSHI | ≤ 0.2
79 | RVVC | 0.914
80 | RVVQ | ≤ 0.2
81 | RVVR | ≤ 0.2
82 | RVKC | 0.813
83 | RVKR | ≤ 0.2
84 | RVKF | 0.355
85 | DKVG | ≤ 0.2
86 | QKKI | ≤ 0.2
87 | HVMR | ≤ 0.2
88 | RAEN | 0.337
89 | RFEN | 0.342
90 | RPES | ≤ 0.2
91 | RAES | 0.948
92 | RFEP | ≤ 0.2
93 | RLES | 1
94 | RLEH | 0.228
95 | RLEP | ≤ 0.2
96 | RAED | ≤ 0.2

Row | Variant | one-hybrid fitness for binding parS DNA
97 | RFES | 0.881
98 | RCES | 1.02
99 | RCEP | ≤ 0.2
100 | SMRL | ≤ 0.2
101 | HSNG | ≤ 0.2
102 | IHDA | ≤ 0.2
103 | GPGK | ≤ 0.2
104 | LPNM | ≤ 0.2
105 | LTRT | ≤ 0.2
106 | GAAR | ≤ 0.2
107 | NIPL | ≤ 0.2
108 | RHES | 0.962
109 | RRES | 0.752
110 | RGED | ≤ 0.2
111 | RHED | ≤ 0.2
112 | RHEN | 0.369
113 | RSES | 0.902
114 | RREN | 0.3
115 | RRED | ≤ 0.2
116 | RSEH | ≤ 0.2
117 | RGEN | ≤ 0.2
118 | RSEP | ≤ 0.2
119 | RGES | 0.554
120 | TVWR | ≤ 0.2

Row | Variant | one-hybrid fitness for binding parS DNA
121 | ANGP | ≤ 0.2
122 | NLAR | ≤ 0.2
123 | SREP | ≤ 0.2
124 | GNAS | ≤ 0.2
125 | RIEN | 0.279
126 | RKEN | 0.351
127 | RMED | ≤ 0.2
128 | RIES | 0.93
129 | RKEP | ≤ 0.2
130 | RTEH | 0.208
131 | RTES | 0.985
132 | RKES | 0.899
133 | RIEP | ≤ 0.2
134 | RMES | 0.956
135 | RTED | ≤ 0.2
136 | RMEP | ≤ 0.2
137 | SVCD | ≤ 0.2
138 | VPCS | ≤ 0.2
139 | QSKG | ≤ 0.2
140 | MNTS | ≤ 0.2
141 | SEHV | ≤ 0.2
142 | RLMV | ≤ 0.2
143 | TMAV | ≤ 0.2
144 | QAEE | ≤ 0.2

Row | Variant | one-hybrid fitness for binding parS DNA
145 | RSDI | ≤ 0.2
146 | RMKQ | ≤ 0.2
147 | RMVP | 0.206
148 | RMVC | 0.96
149 | RMKC | 0.849
150 | RMVH | ≤ 0.2
151 | RMKF | 0.439
152 | EAIW | ≤ 0.2
153 | RKTH | ≤ 0.2
154 | RTTP | ≤ 0.2
155 | RITS | 0.992
156 | RTTH | 0.232
157 | RKTD | ≤ 0.2
158 | RITN | 0.409
159 | RTTS | 0.943
160 | RSTH | 0.234
161 | RKTS | 0.815
162 | RSTS | 0.986
163 | RSTD | ≤ 0.2
164 | RITH | 0.214
165 | IIGK | ≤ 0.2
166 | ENYG | ≤ 0.2
167 | PEAY | ≤ 0.2
168 | HKGC | ≤ 0.2

Row | Variant | one-hybrid fitness for binding parS DNA
169 | KDVC | ≤ 0.2
170 | LAWM | ≤ 0.2
171 | IPRY | ≤ 0.2
172 | RLTH | 0.232
173 | RFTS | 1.01
174 | RLTP | ≤ 0.2
175 | RPTS | ≤ 0.2
176 | RCTN | 0.475
177 | RCTS | 0.984
178 | RHTS | 0.893
179 | RLTS | 0.984
180 | RFTH | ≤ 0.2
181 | RHTN | 0.384
182 | RHTP | ≤ 0.2
183 | RFTP | ≤ 0.2
184 | CLVL | ≤ 0.2
185 | FTSY | ≤ 0.2
186 | KNRS | ≤ 0.2
187 | LLFA | ≤ 0.2
188 | AVGG | ≤ 0.2
189 | AARP | ≤ 0.2
190 | SKSL | ≤ 0.2
191 | VMLN | ≤ 0.2
192 | SWPW | ≤ 0.2

Row | Variant | one-hybrid fitness for binding parS DNA
193 | AGLI | ≤ 0.2
194 | MFAT | ≤ 0.2
195 | RATH | 0.255
196 | RMTS | 0.975
197 | RMTN | 0.45
198 | RATD | ≤ 0.2
199 | RMTD | 0.207
200 | RATS | 1
201 | RFVQ | ≤ 0.2
202 | RFVT | 0.614
203 | RFKT | 0.902
204 | RFKP | ≤ 0.2
205 | NFKT | ≤ 0.2
206 | RFVP | ≤ 0.2
207 | GMAG | ≤ 0.2
208 | DNQC | ≤ 0.2
209 | KSSE | ≤ 0.2
210 | PNYS | ≤ 0.2
211 | RTFD | ≤ 0.2
212 | RTFC | 0.986
213 | RTAN | 0.429
214 | RTAF | 0.256
215 | RTFN | 0.436
216 | RTAC | 0.98

Row | Variant | one-hybrid fitness for binding parS DNA
217 | ITKL | ≤ 0.2
218 | KWHC | ≤ 0.2
219 | QGYA | ≤ 0.2
220 | DFMG | ≤ 0.2
221 | RKMM | 0.283
222 | RHMY | 0.383
223 | RFMG | 0.864
224 | RKMQ | ≤ 0.2
225 | RIMG | 0.996
226 | RIMM | 0.377
227 | RIMR | ≤ 0.2
228 | RHMG | 0.932
229 | RHMK | ≤ 0.2
230 | RKMG | 0.951
231 | NFMG | ≤ 0.2
232 | AATS | ≤ 0.2
233 | LNQW | ≤ 0.2
234 | ILSS | ≤ 0.2
235 | QYSS | ≤ 0.2
236 | QVQQ | ≤ 0.2
237 | YRRM | ≤ 0.2
238 | RRMG | 0.806
239 | RRMM | ≤ 0.2
240 | RSMR | ≤ 0.2

Row | Variant | one-hybrid fitness for binding parS DNA
241 | RAMG | 0.995
242 | RRMR | ≤ 0.2
243 | RSMG | 0.962
244 | RDMG | ≤ 0.2
245 | RAMY | 0.435
246 | REMG | ≤ 0.2
247 | RCMG | 1.03
248 | RPMG | ≤ 0.2
249 | RAMK | ≤ 0.2
250 | LNGD | ≤ 0.2
251 | WSGR | ≤ 0.2
252 | IRPG | ≤ 0.2
253 | LHHS | ≤ 0.2
254 | PPPY | ≤ 0.2
255 | RLMR | ≤ 0.2
256 | RMMH | ≤ 0.2
257 | RMMG | 0.985
258 | RLMY | 0.49
259 | RMMQ | 0.215
260 | RLMG | 1.02
261 | RTMK | ≤ 0.2
262 | RTMG | 1
263 | RTMR | ≤ 0.2
264 | MPYE | ≤ 0.2

Row | Variant | one-hybrid fitness for binding parS DNA
265 | MAAF | ≤ 0.2
266 | SSTQ | ≤ 0.2
267 | DFFS | ≤ 0.2
268 | VTNA | ≤ 0.2
269 | QCWG | ≤ 0.2
270 | SHRE | ≤ 0.2
271 | RRHI | ≤ 0.2
272 | TAII | ≤ 0.2
273 | LRVW | ≤ 0.2
274 | AKPV | ≤ 0.2
275 | QKYL | ≤ 0.2
276 | RMIG | 0.947
277 | RMIH | 0.223
278 | RMPL | ≤ 0.2
279 | RMIP | ≤ 0.2
280 | RMPY | 0.322
281 | RMPG | 0.775
282 | VWYT | ≤ 0.2
283 | HCQT | ≤ 0.2
284 | TAHC | ≤ 0.2
285 | RTVP | ≤ 0.2
286 | RTKS | 0.815
287 | RTVS | 1
288 | RTKH | 0.439

Row | Variant | one-hybrid fitness for binding parS DNA
289 | RTKD | ≤ 0.2
290 | RTVN | 0.387
291 | PTHK | ≤ 0.2
292 | YTPL | ≤ 0.2
293 | RQST | 0.916
294 | RQDT | 0.768
295 | RQSR | ≤ 0.2
296 | RQRM | 0.349
297 | RQHT | 0.892
298 | RQSM | 0.319
299 | RQDY | 0.421
300 | RQHH | 0.292
301 | RQDM | 0.324
302 | RQRT | 0.849
303 | RQRK | ≤ 0.2
304 | RQHD | ≤ 0.2
305 | VPNM | ≤ 0.2
306 | PYKG | ≤ 0.2
